Assay outcomes (PubChem)
An excerpt weighted towards active compounds, which were near 11% of everything screened.
Pf growth 48h: inhibits P. falciparum growth in the first generation, 48 h; P. falciparum luciferase growth in erythrocytes, 48 h; Potency, µM (doses to about 28.7 µM), actives largely listed as inhibitors; actives 5.9% (n = 310,000); AID 504832
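Luciferase-expressing parasites in RBCs, 2% Hct / 0.1% parasitemia final; RPMI 1640 + 0.5% Albumax; 37 C, 5% CO2, one generation; luminescence read-out, lower signal = inhibition.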
NS1 inh: inhibitors of influenza NS1 protein function; actives 0.4% (n = 270,000); AID 2326; Potency, µM (doses to about 46.1 µM); calls by dose curve; also: actives are rising curves; nearly all actives have a fitted effect of over 50% in size
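Compounds were scored for reversing the slow growth caused by influenza A NS1 in S. cerevisiae, measured by optical density at 600 nm. Assay medium contained 2% galactose at pH 6.0; NS1-free yeast of the same strain were the positive control.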
AMA1-RON2 inh: disrupts binding of P. falciparum AMA1 to RON2; AlphaScreen AMA1-biotinylated RON2 peptide binding; Potency, µM (highest dose often 58.2 µM), usual class: inhibitors; actives 0.2% (n = 360,000); AID 720542; also: nearly all actives have a fitted effect of over 45% in size
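AMA1 (3D7) with his tag at 25 nM final met compounds first, then biotinylated RON2 peptide at 25 nM; detection used donor plus acceptor beads, 10 µg/mL apiece, read by AlphaScreen after 30 min at room temperature.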
Pf growth 96h: P. falciparum growth inhibition at 96 hours; Potency, µM (series often up to 28.7 µM), actives largely listed as inhibitors; P. falciparum luciferase reporter growth, 96 h; actives 6.9% (n = 320,000); AID 504834
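Readout is luminescence from an integrated firefly luciferase in P. falciparum. Red cells, 2% hematocrit and 0.05% parasitemia final, were cultured with compound through two parasite generations (96 hours) at 37 C, 5% CO2.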
Sm TGR inh: inhibitors of Schistosoma mansoni thioredoxin glutathione reductase. purified TGR, DTNB reduction, TNB absorbance 405 nm. Potency, µM (highest dose often 114 µM), hits mostly inhibitors. actives 3% (n = 360,000). AID 485364; also: nearly all actives have a fitted effect of over 60% in size
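Kinetic colorimetric format: TGR-catalysed, NADPH-driven DTNB reduction monitored via TNB absorbance. Enzyme dispensed at 20 nM; compound exposure 15 min at room temperature before reaction start.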
Large screens that a line does not name were inactive. Unless noted, calls follow the shape of the dose curve; as a rule, active = well fitted curve in the direction sought with a large enough effect; inconclusive = small, poorly fitted or top-dose-only effect, or another doubt; inactive = no such curve, though single readings can be large; an effect the other way counts as inactive or inconclusive.

CC(=O)C1=C(c2ccccc2)N(C(C)=O)n2c(C)nnc2S1	Pf growth 48h 2.33µM
COC(=O)C1=C(C)N(Cc2ccccc2)C(=NCCc2c[nH]c3ccccc23)N[C@H]1c1ccccc1	Pf growth 48h inconclusive, Pf growth 96h 8.3µM
Cc1ccc(NC(=S)N/N=C2/CCCCc3ccccc32)cc1	Pf growth 48h inconclusive, Pf growth 96h 12µM
CC(C)(C)c1cc(NC(=O)CCl)n(-c2ccccc2)n1	Pf growth 48h inconclusive, Pf growth 96h inconclusive, Sm TGR inh 13µM
CCCCOc1ccc(CNC(=S)N/N=C/c2ccc(OC)c(OC)c2)cc1	Pf growth 96h 4.7µM (no result: Pf growth 48h)
COC(=O)CN(C)C(=O)c1ccccc1OC1CCN(S(C)(=O)=O)CC1	Pf growth 96h 13µM
Cc1ccc(Cl)cc1NC(=S)N(Cc1cccnc1)Cc1ccccc1Cl	Pf growth 48h 13.1µM (no result: NS1 inh)
CC(=O)N(C)c1ccc(N=Cc2cc3c(cc2[N+](=O)[O-])OCO3)cc1	none (no result: Pf growth 48h, NS1 inh, Pf growth 96h, Sm TGR inh)
COc1ccc(-c2ccc(NS(=O)(=O)c3ccc(NC(C)=O)cc3)cc2)nn1	none (no result: Pf growth 48h, NS1 inh, AMA1-RON2 inh, Pf growth 96h)
O=C(c1cnccn1)N1CCCC(N2CCN(c3cccc(Cl)c3)CC2)C1 (stereo not given)	Sm TGR inh 89µM
Cc1ccc(S(=O)(=O)Nc2nccs2)cc1[N+](=O)[O-]	Pf growth 96h inconclusive
COc1ccc(S(=O)(=O)N(CC(=O)N2CCN(c3ccccc3)CC2)c2ccccc2)cc1	Pf growth 96h inconclusive (no result: Pf growth 48h)
CCCCNC(=O)C[C@@H]1C[C@@]2(C(=O)OC)CCCCC=C2N(Cc2ccccc2)C1=O	none (no result: Pf growth 48h, NS1 inh, Pf growth 96h, Sm TGR inh)
CCC(CC)C(=O)Nc1nnc(SCC(=O)NC2CC2)s1	none
CC1=C(C(=O)Nc2ccccc2C(=O)NC2CCCCC2)SCCO1	none
CNc1nc(NCc2ccc(N(C)C)cc2)c2sccc2n1	AMA1-RON2 inh 20µM (no result: Pf growth 48h, NS1 inh, Pf growth 96h, Sm TGR inh)
O=C(CSc1ncc2c(n1)-c1ccccc1N(Cc1ccc(F)cc1)S2(=O)=O)c1ccc(Cl)cc1	none (no result: Pf growth 48h, NS1 inh, AMA1-RON2 inh, Pf growth 96h)
O=C(OCC(=O)N1CCOCC1)c1ccc(Cl)c(S(=O)(=O)N2CCc3ccccc32)c1	none (no result: Pf growth 48h, NS1 inh, Pf growth 96h, Sm TGR inh)
O=C1C2C3C=CC(C2C(=O)N1c1ccc(O)cc1)C1C2C(=O)N(c4ccc(O)cc4)C(=O)C2C31 (stereo not given)	Sm TGR inh 50.1µM
Cc1cccc(CC2C(=O)Nc3ccccc32)c1 (stereo not given)	none (no result: Pf growth 48h, NS1 inh, AMA1-RON2 inh, Pf growth 96h)
CCc1nc(Nc2ccccc2)c2nnn(Cc3ccccc3)c2n1	Pf growth 96h 10.4µM
CC(=O)c1nc2ccccc2n1S(=O)(=O)c1ccc(Cl)cc1	Pf growth 96h 12µM
COc1cccc(CNC(=O)CCC2CCCN(C(=O)c3cccc(Cl)c3)C2)c1 (stereo not given)	none
CCOC(=O)N1CCN(C(=O)CN2C(=O)NC(C)(c3ccc4ccccc4c3)C2=O)CC1 (stereo not given)	Pf growth 48h 11.7µM, Pf growth 96h inconclusive (no result: NS1 inh)
CC(NC(=O)c1cn(C)c2ccc(S(=O)(=O)N3CCCC3)cc2c1=O)c1ccccc1 (stereo not given)	Pf growth 48h 11.7µM, Pf growth 96h 11.7µM
Cc1ccc2c(c1)Oc1ccc(NC(=O)CCCl)cc1C(=O)N2	Pf growth 48h inconclusive, Pf growth 96h 0.294µM (no result: NS1 inh)
CCCc1cc(NC(=O)CCl)n(-c2ccccc2)n1	Pf growth 48h inconclusive, Pf growth 96h inconclusive, Sm TGR inh 10µM
O=C(N=Nc1c(O)[nH]c2ccccc12)c1cccc(S(=O)(=O)N2CCCCC2)c1	Pf growth 48h 9.28µM, NS1 inh inconclusive, Pf growth 96h 3.29µM
COc1ccc(CNc2oc(COc3ccccc3Cl)nc2C#N)cc1	Pf growth 96h 1.47µM, Sm TGR inh inconclusive (no result: Pf growth 48h)
COc1ccccc1Cc1nc2ccccc2nc1SCC(=O)Nc1cc(Cl)ccc1OC	none (no result: Pf growth 48h, NS1 inh, AMA1-RON2 inh, Pf growth 96h)
O=C(NCCCSc1ccccc1)c1cc(Cl)ccc1O	Pf growth 48h inconclusive, Pf growth 96h 12µM
COCCNC(=O)c1ccccc1NC(=O)C1COc2ccccc2O1 (stereo not given)	Pf growth 96h inconclusive
COc1ccc(C(=O)SC2=NCCS2)cc1OC	none
CC(C)NCC(O)Cn1c2c(c3ccccc31)CCc1c-2cnn1-c1ccccc1 (stereo not given)	Pf growth 48h 2.9µM, Pf growth 96h inconclusive
